Here are results for 35 compounds from PubChem BioAssay.

The first experiment deals with Fibroblast growth factor 2 (Homo sapiens) (UniProt P09038). Description: basic fibroblast growth factor binding to printed compounds – biochemical, small-molecule microarray, 635/667 nm fluorescence, primary screen (AID 1133). Conditions: FGF2, fluorescence 635/667, higher = more signal.
Fibroblast growth factor 2 (Homo sapiens), sequence (P09038 whole entry, looked up): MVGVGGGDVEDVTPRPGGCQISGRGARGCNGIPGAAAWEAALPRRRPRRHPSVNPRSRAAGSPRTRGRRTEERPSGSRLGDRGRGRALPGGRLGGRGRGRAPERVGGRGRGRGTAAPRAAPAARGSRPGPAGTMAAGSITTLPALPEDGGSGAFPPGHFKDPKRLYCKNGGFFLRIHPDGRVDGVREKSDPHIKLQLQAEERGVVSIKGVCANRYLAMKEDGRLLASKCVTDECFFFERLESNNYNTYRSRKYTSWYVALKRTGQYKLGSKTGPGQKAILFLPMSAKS
In the case of `COCCOC(=O)N1C(=O)[C@@]2(c3cc(C#CCC(C(=O)OC)C(=O)OC)ccc31)[C@H](c1ccccc1OCCO)N1[C@H](c3ccccc3)[C@H](c3ccccc3)OC(=O)[C@H]1[C@@H]2C(=O)N1CCN(c2ncccn2)CC1`, the composite z-score is 1.46. Still for that read-out and setting: to `O=C(c1ccccc1)N1C(=O)[C@]2(COC(c3ccc(OCCCO)cc3)=N2)Cc2ccccc21` belongs 1.1; to `COc1ccc([Si](C)(C)[C@@H]2[C@@H](CCO)O[C@]3(C(=O)N(Cc4ccc(N(C=O)c5ccccc5)cc4)c4ccccc43)[C@H]2C)cc1`, 0.526; to `O=C1c2ccccc2[C@](Cc2ccccc2I)(C(=O)NCC(F)(F)F)[C@H](c2ccc(CO)cc2)N1Cc1ccccc1Cl`, 0.138. `COCCOC(=O)N1C(=O)[C@@]2(c3cc(C#CCCO)ccc31)[C@H](C(N)=O)[C@H]1C(=O)O[C@H](c3ccccc3)[C@H](c3ccccc3)N1[C@@H]2c1ccc(O)cc1`: the composite z-score turned out to be 0.0091. The same measure, in the same setting: with `C=C(CCCC)/C(=C/C[C@@H](OC(=O)c1ccncc1)c1ccc(OCCO)cc1)c1cc(C(=O)OC)ccc1OC` the figure was 0.0097; with `C=CCN1C(=O)[C@]2(O[C@H](CCn3cc([C@H](O)c4ccccc4)nn3)[C@@H]([Si](C)(C)c3ccc(OC)cc3)[C@@H]2C)c2ccccc21`, -0.403. The same measure, in the same setting: with `[N-]=[N+]=NCc1ccccc1[C@@H]1OC(c2ccc(OCCCO)cc2)=N[C@]1(Cc1ccccc1)C(=O)NCC(O)CO` (some centres not stated) the figure was 1.52. Still for that read-out and setting: to `COc1cc2c(cc1OC)CN(C(=O)[C@H]1[C@@H]3C(=O)O[C@@H](c4ccccc4)[C@@H](c4ccccc4)N3[C@@H](c3ccc(O)cc3)[C@]13C(=O)Nc1ccc(C#CCCO)cc13)CC2` belongs 0.0827; to `C=CCNC(=O)[C@@H]1[C@H]2C(=O)O[C@H](c3ccccc3)[C@H](c3ccccc3)N2[C@H](c2ccccc2OCCO)[C@@]12C(=O)N(C(=O)OCCOC)c1ccccc12`, 1.49.

As for `CC1(C)[C@@H]2CC(C(O)C3C=CC4C(=O)N(c5ccccc5)C(=O)C4N3Nc3ccc([N+](=O)[O-])cc3)=C[C@H]1C2` (some centres not stated), the composite z-score stood at 0.488. The compound `C=CCNC(=O)[C@H]1[C@@H]2C(=O)O[C@@H](c3ccccc3)[C@@H](c3ccccc3)N2[C@@H](c2ccccc2OCCO)[C@]12C(=O)Nc1ccc(C#CCC(C(=O)OC)C(=O)OC)cc12` returned a composite z-score of 1.27. The same measure, in the same setting: to `O=C1C2C=CC(C(O)c3cc(C(F)(F)F)cc(C(F)(F)F)c3)N(n3cnnc3)C2C(=O)N1Cc1ccccc1` (configuration not stated) belongs -0.794; to `COc1cc(NN2C(C(O)c3ccco3)C=CC3C(=O)N(c4ccccc4)C(=O)C32)cc(OC)c1OC` (configuration not stated), -0.132. Same read-out and setting: with `CN(C)CCCCCCNC(=O)[C@@H]1C[C@@H]2C(=O)N[C@@H](Cc3ccccc3)C(=O)N2[C@@H]1c1ccc(O)cc1` the figure was 1.63. With `CC(C)NC(=O)[C@@]1(c2ccc([N+](=O)[O-])cc2)CC(=O)N(C2CCCCC2)[C@@H]1c1ccc(CO)cc1I`, the composite z-score is -0.331. Same read-out and setting: with `C=CC[C@]1(C(=O)NCc2ccccc2)N=C(c2ccc(OCCCO)cc2)O[C@H]1c1ccccc1N=[N+]=[N-]` the figure was -0.26.

Tested on in another experiment: not listed separately
Description: JC-1 mitochondrial potential readout, lung cancer cells – cell-based, A549, JC-1 fluorescence, basal, 24 h, 100 nL, profiling panel (AID 1138).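 Note: A549 lung adenocarcinoma cells under basal conditions with no added stimulus; test concentration not given here.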 The following applies: higher = more signal.
`COc1ccc([C@H]2OC[C@@H]3C[C@@H](Cc4ccccc4)C(=O)N32)cc1` yielded a z-score of 1.25. The same measure, in the same setting: with `COCCCNC(=O)[C@@H]1c2ccccc2C(=O)N(Cc2ccccc2Cl)[C@H]1c1ccc(CO)cc1` the figure was 2.35; with `O=C1C2C=CC(C(O)c3cccc4ccccc34)N(Nc3ccccc3F)C2C(=O)N1c1ccccc1` (configuration not stated), -0.968; with `COC(=O)[C@@]1(CCS(=O)(=O)c2ccccc2)N=C(c2ccc(OCCCO)cc2)O[C@H]1c1ccccc1CN=[N+]=[N-]`, -0.229. The same measure, in the same setting: with `C=C[C@H](OC)[C@@H](OC(=O)Nc1ccc(OC)cc1)c1ccc(O)c(F)c1` the figure was -0.944; with `C=CCC(OC(C)=O)[C@@H]1[C@@H](N(Cc2ccc(-c3ccccc3)cc2)C(=O)c2cccc3ccccc23)c2cc(OCCCO)ccc2N1C(=O)c1ccc(-c2ccccc2)cc1` (some centres not stated), 1.68; with `C=CCOC(=O)[C@H]1[C@@H]2C(=O)O[C@@H](c3ccccc3)[C@@H](c3ccccc3)N2[C@@H](c2ccc(OCCOC(=O)[C@H]3C[C@H]4C(=O)N[C@@H](CCCC[N+](C)(C)C)C(=O)N4[C@H]3c3ccc(O)cc3)cc2)[C@]12C(=O)Nc1ccc(I)cc12`, 0.694.

As for `COC(=O)[C@@]1(Cc2ccc(OC)cc2)[C@@H]2C(=CC(=O)[C@H]2CC(=O)C(=O)N2CCCC2)CN1C(=O)c1ccccc1`, the z-score stood at 1.55.

`C[C@H]1NC(=O)[C@@]23C(=O)N[C@@H](Cc4ccccc4)C2[C@H](C)[C@@]2(C)O[C@H]2C3/C=C/C/C=C\CNC(=O)[C@@H]2CCCN2C1=O` (some centres not stated) returned a z-score of 0.419. Still for that read-out and setting: to `O=C(OCc1ccccc1)C1=CCC2c3[nH]c4ccccc4c3C(=O)C1N2S(=O)(=O)c1ccccc1[N+](=O)[O-]` (configuration not stated) belongs -2.71.

Turning to `COC(=O)[C@@]1(Cc2ccc(OC)cc2)[C@H]2c3cc(C(=O)N4CCCC4)n(Cc4ccc(C)c(F)c4F)c3C[C@H]2CN1C(=O)c1ccccc1`, the z-score turned out to be 1.41. The same measure, in the same setting: with `C=CCOC(=O)[C@H]1[C@@H]2C(=O)O[C@@H](c3ccccc3)[C@@H](c3ccccc3)N2[C@@H](c2ccc(OCCOC(=O)[C@H]3C[C@H]4C(=O)N[C@@H](CCCCNC(C)=O)C(=O)N4[C@H]3c3cccc(OCCO)c3)cc2)[C@]12C(=O)Nc1ccccc12` the figure was -0.472; with `CC(C)c1ccc(NN2C(C(O)c3ccc(B(O)O)cc3)C=CC3C(=O)N(c4ccccc4)C(=O)C32)cc1` (configuration not stated), -0.641. `CCCC=C(CCC)[C@@H](NC(=O)c1cccs1)c1ccc(C(F)(F)F)cc1` registered a z-score of 0.627. Still for that read-out and setting: with `COc1ccc(C#Cc2ccc3c(c2)[C@]2(C(=O)N3)[C@H](C(=O)Nc3nc4ccccc4s3)[C@H]3C(=O)O[C@H](c4ccccc4)[C@H](c4ccccc4)N3[C@@H]2c2ccc(O)cc2)cc1` the figure was -2.22. Same read-out and setting: to `CCCCCCc1nc(-c2cc(C)c(OC)c(C)c2)cc2c1[Si](C(C)C)(C(C)C)OC2` belongs -0.693; to `COCCOC(=O)N1C(=O)[C@@]2(c3cc(C#Cc4ccc(OC)cc4)ccc31)[C@H](c1ccccc1OCCO)N1[C@H](c3ccccc3)[C@H](c3ccccc3)OC(=O)[C@H]1[C@@H]2C(=O)NC[C@H](O)c1ccccc1`, -0.922. On the same count and under the same terms, to `COC(=O)C(CC#Cc1ccc2c(c1)[C@]1(C(=O)N2)[C@H](c2ccc(OCCO)cc2)N2[C@H](c3ccccc3)[C@H](c3ccccc3)OC(=O)[C@H]2[C@@H]1C(=O)N1CCc2cc(OC)c(OC)cc2C1)C(=O)OC` belongs -1.26; to `COCCOC(=O)N1C(=O)[C@@]2(c3cc(C#CCC(C(=O)OC)C(=O)OC)ccc31)[C@H](c1ccccc1OCCO)N1[C@H](c3ccccc3)[C@H](c3ccccc3)OC(=O)[C@H]1[C@@H]2C(=O)N1CCN(c2ncccn2)CC1`, -0.895; to `O=C(c1ccccc1)N1C(=O)[C@]2(COC(c3ccc(OCCCO)cc3)=N2)Cc2ccccc21`, -0.345. On to `COc1ccc([Si](C)(C)[C@@H]2[C@@H](CCO)O[C@]3(C(=O)N(Cc4ccc(N(C=O)c5ccccc5)cc4)c4ccccc43)[C@H]2C)cc1`, for which the z-score is -0.0272. As to `O=C1c2ccccc2[C@](Cc2ccccc2I)(C(=O)NCC(F)(F)F)[C@H](c2ccc(CO)cc2)N1Cc1ccccc1Cl`, the z-score is 0.423. `COCCOC(=O)N1C(=O)[C@@]2(c3cc(C#CCCO)ccc31)[C@H](C(N)=O)[C@H]1C(=O)O[C@H](c3ccccc3)[C@H](c3ccccc3)N1[C@@H]2c1ccc(O)cc1` displayed a z-score of 0.0757. In turn, `C=C(CCCC)/C(=C/C[C@@H](OC(=O)c1ccncc1)c1ccc(OCCO)cc1)c1cc(C(=O)OC)ccc1OC` showed a z-score of 1.21.

For `C=CCN1C(=O)[C@]2(O[C@H](CCn3cc([C@H](O)c4ccccc4)nn3)[C@@H]([Si](C)(C)c3ccc(OC)cc3)[C@@H]2C)c2ccccc21`, the z-score was -0.156.

In turn, `[N-]=[N+]=NCc1ccccc1[C@@H]1OC(c2ccc(OCCCO)cc2)=N[C@]1(Cc1ccccc1)C(=O)NCC(O)CO` (some centres not stated) returned a z-score of 0.529.

With `COc1cc2c(cc1OC)CN(C(=O)[C@H]1[C@@H]3C(=O)O[C@@H](c4ccccc4)[C@@H](c4ccccc4)N3[C@@H](c3ccc(O)cc3)[C@]13C(=O)Nc1ccc(C#CCCO)cc13)CC2`, the z-score was -0.824.

Compound `C=CCNC(=O)[C@@H]1[C@H]2C(=O)O[C@H](c3ccccc3)[C@H](c3ccccc3)N2[C@H](c2ccccc2OCCO)[C@@]12C(=O)N(C(=O)OCCOC)c1ccccc12` returned a z-score of 0.432. Regarding `CC1(C)[C@@H]2CC(C(O)C3C=CC4C(=O)N(c5ccccc5)C(=O)C4N3Nc3ccc([N+](=O)[O-])cc3)=C[C@H]1C2` (some centres not stated), the z-score was -1.25. The same measure, in the same setting: with `C=CCNC(=O)[C@H]1[C@@H]2C(=O)O[C@@H](c3ccccc3)[C@@H](c3ccccc3)N2[C@@H](c2ccccc2OCCO)[C@]12C(=O)Nc1ccc(C#CCC(C(=O)OC)C(=O)OC)cc12` the figure was 0.627; with `O=C1C2C=CC(C(O)c3cc(C(F)(F)F)cc(C(F)(F)F)c3)N(n3cnnc3)C2C(=O)N1Cc1ccccc1` (configuration not stated), -1.57. The same measure, in the same setting: with `COc1cc(NN2C(C(O)c3ccco3)C=CC3C(=O)N(c4ccccc4)C(=O)C32)cc(OC)c1OC` (configuration not stated) the figure was -0.16; with `CN(C)CCCCCCNC(=O)[C@@H]1C[C@@H]2C(=O)N[C@@H](Cc3ccccc3)C(=O)N2[C@@H]1c1ccc(O)cc1`, -1.06; with `CC(C)NC(=O)[C@@]1(c2ccc([N+](=O)[O-])cc2)CC(=O)N(C2CCCCC2)[C@@H]1c1ccc(CO)cc1I`, 2.97. Compound `C=CC[C@]1(C(=O)NCc2ccccc2)N=C(c2ccc(OCCCO)cc2)O[C@H]1c1ccccc1N=[N+]=[N-]` showed a z-score of 0.34.
